In PubChem BioAssay AID1159580 (chemical genetic matrix, 2015):
Several values for one entry are separate records, joined by “and”; a condition that tells them apart may be missing. Equal values may be shown once. Out of some 5,500 compounds screened, about 2,000 (36%) were called active. Inconclusive results (about 18%) are left out. Rule as the data show it: active = normalized growth mostly below about 0.91 (no sharp cut-off); inconclusive = no clear call, values can overlap the other calls; inactive = mostly above about 0.92. Some of the results follow.

Assay: chemical genetic growth profiling, strain panel (AID 1159580);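 also: tested at 20 µM; growth read once vehicle control cultures reached saturation at 30 °C; 1 = growth at the plate median or of vehicle wells; lower values mean less growth of the strain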
Conditions: S. cerevisiae deletion strains, growth OD

Measured: normalized growth

COc1ccc(-c2cc(=O)c3c(O)c(OC)c(O[C@H]4O[C@H](CO[C@@H]5O[C@@H](C)[C@H](O)[C@@H](O)[C@H]5O)[C@@H](O)[C@H](O)[C@H]4O)cc3o2)cc1
inactive: locus YAL021C, strain ccr4, stronger effect = lower value 1.02 | locus YAL026C, strain drs2, stronger effect = lower value 1 | locus YAL030W, strain snc1, stronger effect = lower value 1.01 | locus YBL061C, strain skt5, stronger effect = lower value 0.996 | locus YBR009C, strain hhf1, stronger effect = lower value 1 | locus YBR021W, strain FUR4, stronger effect = lower value 1.02 | locus YBR023C, strain chs3, stronger effect = lower value 0.996 | locus YBR171W, strain sec66, stronger effect = lower value 0.989 | locus YBR229C, strain ROT2, stronger effect = lower value 1.01 | locus YBR231C, strain swc5, stronger effect = lower value 0.977 | locus YBR279W, strain paf1, stronger effect = lower value 0.987 | locus YCL011C, strain gbp2, stronger effect = lower value 0.991 | locus YCL016C, strain dcc1, stronger effect = lower value 1.01 | locus YCL029C, strain bik1, stronger effect = lower value 1.04 | locus YCL061C, strain MRC1, stronger effect = lower value 1 | locus YCL069W, strain vba3, stronger effect = lower value 1 | locus YCR088W, strain abp1, stronger effect = lower value 1.01 | locus YDL005C, strain med2, stronger effect = lower value 1 | locus YDL035C, strain GPR1, stronger effect = lower value 1.02 | locus YDL040C, strain nat1, stronger effect = lower value 0.98 | locus YDL074C, strain BRE1, stronger effect = lower value 1.01 | locus YDL101C, strain DUN1, stronger effect = lower value 1.02 | locus YDL185W, strain tfp1, stronger effect = lower value 1.01 | locus YDL192W, strain arf1, stronger effect = lower value 1.01 | locus YDR001C, strain nth1, stronger effect = lower value 1 | locus YDR069C, strain doa4, stronger effect = lower value 0.967 | locus YDR101C, strain arx1, stronger effect = lower value 1.02 | locus YDR137W, strain rgp1, stronger effect = lower value 1.05 | locus YDR150W, strain NUM1, stronger effect = lower value 1.01 | locus YDR159W, strain sac3, stronger effect = lower value 0.995 | locus YDR162C, strain NBP2, stronger effect = lower value 1.03 | locus YDR195W, strain ref2 0.978 | locus YDR297W, strain sur2, stronger effect = lower value 0.988 | locus YDR318W, strain mcm21, stronger effect = lower value 1.02 | locus YDR334W, strain swr1, stronger effect = lower value 0.99 | locus YDR335W, strain msn5, stronger effect = lower value 1 | locus YDR388W, stronger effect = lower value 1.01 | locus YDR392W, strain spt3, stronger effect = lower value 0.981 | locus YDR502C, strain sam2, stronger effect = lower value 1.01 | locus YEL003W, strain gim4, stronger effect = lower value 0.982 | locus YEL037C, strain rad23, stronger effect = lower value 1 | locus YEL061C, strain CIN8 (second series), stronger effect = lower value 0.996 | locus YER015W, strain faa2, stronger effect = lower value 0.984 | locus YER016W, strain bim1, stronger effect = lower value 0.992 | locus YER110C, stronger effect = lower value 1.02 | locus YER111C, strain swi4, stronger effect = lower value 0.979 | locus YER155C, strain BEM2 (second series), stronger effect = lower value 0.972 | locus YER155C, strain BEM2, stronger effect = lower value 1.04 | locus YER167W, strain BCK2, stronger effect = lower value 1.02 | locus YFR010W, strain ubp6, stronger effect = lower value 0.994 | locus YGL078C, strain dbp3, stronger effect = lower value 1.01 | locus YGL086W, strain mad1, stronger effect = lower value 1.01 | locus YGL167C, strain pmr1, stronger effect = lower value 0.983 | locus YGL173C, strain kem1, stronger effect = lower value 0.996 | locus YGL227W, strain vid30, stronger effect = lower value 1 | locus YGL240W, strain doc1, stronger effect = lower value 0.998 | locus YGL248W, strain PDE1, stronger effect = lower value 1.01 | locus YGL253W, strain hxk2, stronger effect = lower value 1 | locus YGR078C, strain PAC10, stronger effect = lower value 0.999 | locus YGR135W, strain pre9, stronger effect = lower value 0.993 | locus YGR229C, strain SMI1, stronger effect = lower value 1.16 | locus YGR252W, strain gcn5, stronger effect = lower value 0.955 | locus YHR013C, strain ard1, stronger effect = lower value 1 | locus YHR027C, strain rpn1, stronger effect = lower value 0.99 | locus YHR030C, strain SLT2, stronger effect = lower value 1.02 and 0.993 | locus YHR079C, strain IRE1 (second series), stronger effect = lower value 1.01 | locus YHR079C, strain IRE1, stronger effect = lower value 1.01 | locus YHR094C, strain hxt1, stronger effect = lower value 1.01 | locus YHR129C, strain ARP1, stronger effect = lower value 1 | locus YHR142W, strain chs7, stronger effect = lower value 1.01 | locus YHR200W, strain rpn10, stronger effect = lower value 1.01 | locus YIL066C, strain RNR3, stronger effect = lower value 1.02 | locus YIL073C, strain SPO22, stronger effect = lower value 1.08 | locus YIL125W, strain kgd1, stronger effect = lower value 1.01 | locus YIR030C, strain dcg1, stronger effect = lower value 1.02 | locus YJL092W, strain hpr5, stronger effect = lower value 0.994 | locus YJL095W, strain BCK1 (second series), stronger effect = lower value 1 | locus YJL095W, strain BCK1, stronger effect = lower value 1.02 and 0.995 | locus YJL115W, strain asf1, stronger effect = lower value 0.999 | locus YJL129C, strain trk1, stronger effect = lower value 0.994 | locus YJL134W, strain LCB3, stronger effect = lower value 1.02 | locus YJL154C, strain vps35, stronger effect = lower value 1 | locus YJL164C, strain tpk1, stronger effect = lower value 1 | locus YJL166W, strain qcr8, stronger effect = lower value 1 | locus YJL168C, strain set2, stronger effect = lower value 1 | locus YJL187C, strain SWE1 (second series), stronger effect = lower value 1.01 | locus YJL187C, strain SWE1, stronger effect = lower value 1.02 | locus YJR066W, strain TOR1, stronger effect = lower value 0.906 | locus YKL009W, strain mrt4, stronger effect = lower value 1.05 | locus YKL068W, stronger effect = lower value 1.02 | locus YKL085W, strain MDH1 (second series), stronger effect = lower value 1.02 | locus YKL085W, strain MDH1, stronger effect = lower value 1.02 | locus YKL160W, strain elf1, stronger effect = lower value 0.997 | locus YKL190W, strain CNB1, stronger effect = lower value 1.01 | locus YKR001C, strain vps1, stronger effect = lower value 1.01 | locus YKR026C, strain gcn3, stronger effect = lower value 0.992 | locus YKR091W, strain srl3, stronger effect = lower value 0.998 | locus YLL001W, strain dnm1, stronger effect = lower value 1 | locus YLL026W, stronger effect = lower value 0.998 | locus YLL041C, strain sdh2, stronger effect = lower value 1 | locus YLR027C, strain aat2, stronger effect = lower value 0.988 | locus YLR039C, strain RIC1, stronger effect = lower value 1.1 | locus YLR058C, strain SHM2, stronger effect = lower value 1.02 | locus YLR102C, strain apc9, stronger effect = lower value 1.02 | locus YLR113W, strain HOG1, stronger effect = lower value 1.04 | locus YLR221C, strain rsa3, stronger effect = lower value 0.995 | locus YLR258W, strain gsy2, stronger effect = lower value 1.02 | locus YLR262C, strain YPT6 (second series), stronger effect = lower value 1.03 | locus YLR268W, strain sec22, stronger effect = lower value 1.03 | locus YLR320W, strain mms22, stronger effect = lower value 0.998 | locus YLR342W, strain FKS1 (second series), stronger effect = lower value 1.03 | locus YLR342W, strain FKS1, stronger effect = lower value 1 | locus YLR357W, strain rsc2, stronger effect = lower value 0.964 | locus YLR370C, strain arc18, stronger effect = lower value 0.995 | locus YLR371W, strain rom2, stronger effect = lower value 1.03 | locus YLR384C, strain iki3, stronger effect = lower value 0.978 | locus YLR418C, strain cdc73, stronger effect = lower value 1.03 | locus YML016C, strain PPZ1, stronger effect = lower value 0.991 | locus YML032C, strain rad52, stronger effect = lower value 1.03 | locus YML120C, strain ndi1, stronger effect = lower value 1.01 | locus YML124C, strain tub3, stronger effect = lower value 1.02 | locus YMR058W, strain fet3, stronger effect = lower value 0.928 | locus YMR078C, strain ctf18, stronger effect = lower value 1.02 | locus YMR125W, strain sto1, stronger effect = lower value 1 | locus YMR129W, stronger effect = lower value 0.996 | locus YMR205C, strain PFK2, stronger effect = lower value 1.05 | locus YMR223W, strain ubp8, stronger effect = lower value 1.01 | locus YMR231W, strain pep5, stronger effect = lower value 0.96 | locus YMR307W, strain GAS1, stronger effect = lower value 1.08 | locus YNL067W, strain RPL9B, stronger effect = lower value 1.01 | locus YNL071W, strain lat1, stronger effect = lower value 1.01 | locus YNL128W, strain TEP1, stronger effect = lower value 1.03 | locus YNL183C, strain NPR1, stronger effect = lower value 0.938 | locus YNL209W, strain ssb2, stronger effect = lower value 0.986 | locus YNL233W, strain BNI4, stronger effect = lower value 1.01 | locus YNL248C, strain rpa49, stronger effect = lower value 0.996 | locus YNL250W, strain rad50, stronger effect = lower value 1.04 | locus YNL271C, strain bni1, stronger effect = lower value 1.01 | locus YNL298W, strain CLA4, stronger effect = lower value 1.02 | locus YNL307C, strain MCK1, stronger effect = lower value 1.01 | locus YNL322C, strain KRE1 (second series), stronger effect = lower value 1 | locus YNR049C, strain mso1, stronger effect = lower value 1 | locus YNR052C, strain pop2, stronger effect = lower value 1.01 | locus YOL012C, strain htz1 0.859 | locus YOL147C, strain pex11, stronger effect = lower value 0.996 | locus YOR001W, strain rrp6, stronger effect = lower value 0.98 | locus YOR061W, strain CKA2, stronger effect = lower value 1.02 | locus YOR069W, strain VPS5, stronger effect = lower value 1.01 | locus YOR070C, strain gyp1, stronger effect = lower value 0.985 | locus YOR080W, strain dia2, stronger effect = lower value 0.992 | locus YOR083W, strain WHI5, stronger effect = lower value 0.998 | locus YOR106W, strain vam3, stronger effect = lower value 0.992 | locus YOR136W, strain idh2, stronger effect = lower value 1.02 | locus YOR144C, strain elg1, stronger effect = lower value 1.02 | locus YOR184W, strain ser1, stronger effect = lower value 1.04 | locus YOR231W, strain MKK1, stronger effect = lower value 1.03 | locus YOR265W, strain rbl2, stronger effect = lower value 1.02 | locus YOR270C, strain vph1, stronger effect = lower value 0.993 | locus YOR290C, strain snf2, stronger effect = lower value 0.992 | locus YOR316C, strain cot1, stronger effect = lower value 1.02 | locus YPL051W, strain arl3, stronger effect = lower value 0.995 | locus YPL078C, strain atp4, stronger effect = lower value 1.03 | locus YPL106C, strain sse1, stronger effect = lower value 0.974 | locus YPL240C, strain hsp82, stronger effect = lower value 0.995 | locus YPL241C, strain CIN2, stronger effect = lower value 1.01 | locus YPL256C, strain CLN2, stronger effect = lower value 0.994 | locus YPR119W, strain clb2, stronger effect = lower value 1.01 | locus YPR141C, strain kar3, stronger effect = lower value 1.02 | locus YPR163C, strain tif3, stronger effect = lower value 0.999 | locus YPR167C, strain met16, stronger effect = lower value 1.01 | strain wtn01, stronger effect = lower value 1.01
